# Reference: PubChem BioAssay (EPA / NIEHS)
# Some structures have more than one record in an assay (separate samples or runs), and their calls can disagree. Calls of active or inactive are those of the source. How the source made its calls: active means hit-call score of the fitted dose curve at least 0.9, where 1 is the maximum; inactive means score below 0.9.
# Experiments:
# [1] = read-out: TIMP metallopeptidase inhibitor 1 (TIMP1), TIMP1 (gene 7076); assay: BSK_MyoF_TIMP1: BioMAP Diversity Plus: MyoF Assay for TIMP metallopeptidase inhibitor 1 (TIMP1) Biomarker Activity (AID 2284269); conditions: primary human lung fibroblasts
# How it was run: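 Primary human lung fibroblasts, MyoF multiplex system; chemical exposure 24 h; TIMP-1 by ELISA; positive fitting direction vs DMSO control.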
# [2] = read-out: Matrix Metallopeptidase 1 (MMP1), MMP1 (gene 4312); assay: BSK_BF4T_MMP1: BioMAP Diversity Plus: BF4T Assay for Matrix Metallopeptidase 1 (MMP1) Biomarker Activity (AID 2284270); conditions: primary human bronchial epithelial cells with fibroblasts
# How it was run: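 Co-culture of human bronchial epithelial cells and dermal fibroblasts; MMP-1 levels measured by ELISA 24 hours after chemical dosing, relative to DMSO. Cytotoxicity checked in parallel cultures by SRB total-protein staining.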
# [3] = read-out: Matrix Metallopeptidase 3 (MMP3), MMP3 (gene 4314); assay: BSK_BF4T_MMP3: BioMAP Diversity Plus: BF4T Assay for Matrix Metallopeptidase 3 (MMP3) Biomarker Activity (AID 2284271); conditions: primary human bronchial epithelial cells with fibroblasts
# How it was run: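 Co-culture of human bronchial epithelial cells and dermal fibroblasts dosed 24 h; MMP-3 measured by ELISA, positive-direction fit versus DMSO. Cytotoxicity tracked by SRB total-protein staining (560 nm) in parallel cultures.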
# [4] = read-out: Tissue plasminogen activator (tPA), PLAT (gene 5327); assay: BSK_BF4T_tPA: BioMAP Diversity Plus: BF4T Assay for Tissue plasminogen activator (tPA) Biomarker Activity (AID 2284272); conditions: primary human bronchial epithelial cells with fibroblasts
# How it was run: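 tPA level quantified by ELISA at 24 h post-treatment in bronchial epithelial/dermal fibroblast co-cultures, gain of signal scored against DMSO baseline. Parallel cultures stained with 0.1% SRB (560 nm) to flag overt cytotoxicity.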
# [5] = read-out: Plasminogen Activator Inhibitor-1 (PAI1), SERPINE1 (gene 5054); assay: BSK_BF4T_PAI1: BioMAP Diversity Plus: BF4T Assay for Plasminogen Activator Inhibitor-1 (PAI1) Biomarker Activity (AID 2284273); conditions: primary human bronchial epithelial cells with fibroblasts
# How it was run: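 Co-culture of human bronchial epithelial cells and dermal fibroblasts exposed to compound for 24 h. PAI-1 measured by ELISA; activity fitted in positive direction versus DMSO. Parallel SRB staining assessed overt cytotoxicity.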
# [6] = BSK_BF4T_SRB: Viability Assessment in the BioMAP Diversity Plus: BF4T Assay (AID 2284274); conditions: primary human bronchial epithelial cells with fibroblasts
# How it was run: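 Co-culture of human bronchial epithelial cells and dermal fibroblasts (BioMAP BF4T) exposed 24 h. Total protein by sulforhodamine B staining (0.1% SRB after 10% TCA fixation, 560 nm) in parallel cultures; fitted vs DMSO.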
# [7] = read-out: urokinase Plasminogen Activator (uPA), PLAU (gene 5328); assay: BSK_BF4T_uPA: BioMAP Diversity Plus: BF4T Assay for urokinase Plasminogen Activator (uPA) Biomarker Activity (AID 2284275); conditions: primary human bronchial epithelial cells with fibroblasts
# How it was run: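 Co-culture of human bronchial epithelial cells and dermal fibroblasts; uPA quantified by ELISA 24 hours after dosing, fitted relative to DMSO. Parallel SRB total-protein staining assessed overt cytotoxicity.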
# [8] = read-out: Matrix Metallopeptidase 9 (MMP9), MMP9 (gene 4318); assay: BSK_BF4T_MMP9: BioMAP Diversity Plus: BF4T Assay for Matrix Metallopeptidase 9 (MMP9) Biomarker Activity (AID 2284276); conditions: primary human bronchial epithelial cells with fibroblasts
# How it was run: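 Co-culture of human bronchial epithelial cells and dermal fibroblasts dosed for 24 h; MMP-9 quantified by ELISA and fitted upward versus DMSO. Cytotoxicity monitored in parallel cultures by SRB total-protein staining at the biomarker time point.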
# [9] = read-out: Interleukin-8 (IL8), CXCL8 (gene 3576); assay: BSK_IMphg_IL8: BioMAP Diversity Plus: IMphg Assay for Interleukin-8 (IL8) Biomarker Activity (AID 2284277); conditions: primary human endothelial cells with macrophages
# How it was run: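 Co-culture of human venular endothelial cells and macrophages exposed to chemicals for 24 h; IL-8 quantified by ELISA and compared against the DMSO baseline, with SRB total-protein staining in parallel cultures for cytotoxicity.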
# [10] = read-out: Intercellular Adhesion Molecule 1 (ICAM1), ICAM1 (gene 3383); assay: BSK_BE3C_ICAM1: BioMAP Diversity Plus: BE3C Assay for Intercellular Adhesion Molecule 1 (ICAM1) Biomarker Activity (AID 2284278); conditions: primary human bronchial epithelial cells;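 further: cell-surface ICAM-1 protein level quantified by ELISA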
# How it was run: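 Primary human bronchial epithelial cells were exposed to compound for 24 h, after which cell-surface ICAM-1 was quantified by ELISA. Activity was fitted in the gain-of-signal direction against DMSO as negative control and baseline.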
# [11] = read-out: Interleukin-8 (IL8), CXCL8 (gene 3576); assay: BSK_BE3C_IL8: BioMAP Diversity Plus: BE3C Assay for Interleukin-8 (IL8) Biomarker Activity (AID 2284280); conditions: primary human bronchial epithelial cells
# How it was run: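 IL-8 signal gain, normalised to DMSO vehicle, was scored after a 24 h chemical exposure of primary human bronchial epithelial cells, with detection by ELISA.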
# [12] = read-out: Epidermal growth factor receptor (EGFR), EGFR (gene 1956); assay: BSK_BE3C_EGFR: BioMAP Diversity Plus: BE3C Assay for Epidermal growth factor receptor (EGFR) Biomarker Activity (AID 2284281); conditions: primary human bronchial epithelial cells
# How it was run: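 Compound is added to human bronchial epithelial cells, cells incubate 24 h, then EGFR is detected by ELISA. Values reflect positive-direction fitting relative to DMSO.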
# KRT18 (gene 3875) = assay: BSK_BE3C_Keratin818: BioMAP Diversity Plus: BE3C Assay for Keratin 818 Biomarker Activity (AID 2284282); conditions: primary human bronchial epithelial cells
# How it was run: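 Human primary bronchial epithelial cells in the BE3C system were exposed to test chemical for 24 h, then Keratin 8/18 was quantified by ELISA. Activity was fitted in the positive direction against DMSO as negative control and baseline.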
# [13] = read-out: Matrix Metallopeptidase 9 (MMP9), MMP9 (gene 4318); assay: BSK_BE3C_MMP9: BioMAP Diversity Plus: BE3C Assay for Matrix Metallopeptidase 9 (MMP9) Biomarker Activity (AID 2284283); conditions: primary human bronchial epithelial cells
# How it was run: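 Human primary bronchial epithelial cells exposed 24 h to compound. MMP9 quantified by ELISA. SRB total-protein staining of parallel cultures assesses cytotoxicity. Positive-direction fit relative to DMSO.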
# [14] = read-out: Plasminogen activator inhibitor-1 (PAI1), SERPINE1 (gene 5054); assay: BSK_CASM3C_PAI1: BioMAP Diversity Plus: CASM3C Assay for Plasminogen activator inhibitor-1 (PAI1) Biomarker Activity (AID 2284284); conditions: primary human coronary artery smooth muscle cells;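 further: PAI-1 protein level measured by ELISA 24 h after dosing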
# [15] = read-out: Monocyte Chemoattractant Protein-1 (MCP1), CCL2 (gene 6347); assay: BSK_hDFCGF_MCP1: BioMAP Diversity Plus: hDFCGF Assay for Monocyte Chemoattractant Protein-1 (MCP1) Biomarker Activity (AID 2284285); conditions: primary human foreskin fibroblasts
# How it was run: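 Human foreskin fibroblasts (hDFCGF system) were exposed to compound and secreted MCP-1 was measured by ELISA after 24 hours. Activity was fitted relative to DMSO. Cytotoxicity was checked by SRB total-protein staining in parallel cultures.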
# [16] = read-out: Vascular cell adhesion molecule 1 (VCAM1), VCAM1 (gene 7412); assay: BSK_IMphg_VCAM1: BioMAP Diversity Plus: IMphg Assay for Vascular cell adhesion molecule 1 (VCAM1) Biomarker Activity (AID 2284286); conditions: primary human endothelial cells with macrophages
# How it was run: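 Human venular endothelial cells co-cultured with macrophages; VCAM-1 quantified by ELISA 24 h after dosing, fitted in the positive direction against DMSO. Cytotoxicity was checked in parallel cultures by SRB total-protein staining (0.1% SRB after 10% TCA fixation, 560 nm).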
# [17] = read-out: Intercellular Adhesion Molecule 1 (ICAM1), ICAM1 (gene 3383); assay: BSK_hDFCGF_ICAM1: BioMAP Diversity Plus: hDFCGF Assay for Intercellular Adhesion Molecule 1 (ICAM1) Biomarker Activity (AID 2284287); conditions: primary human foreskin fibroblasts
# How it was run: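 Primary human foreskin fibroblasts (hDFCGF system) dosed with chemical; ICAM-1 quantified by ELISA at 24 h relative to DMSO. Parallel SRB total-protein staining to assess overt cytotoxicity.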
# [18] = read-out: Interferon-inducible T-cell alpha chemoattractant (ITAC), CXCL11 (gene 6373); assay: BSK_BE3C_ITAC: BioMAP Diversity Plus: BE3C Assay for Interferon-inducible T-cell alpha chemoattractant (ITAC) Biomarker Activity (AID 2284279); conditions: primary human bronchial epithelial cells
# How it was run: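 Steps: dose human bronchial epithelial cells with chemical; incubate 24 h; measure I-TAC by ELISA; fit endpoint in positive direction against DMSO control. Cytotoxicity was checked in parallel cultures by SRB staining at harvest.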
SMILES,outcome [1],outcome [2],outcome [3],outcome [4],outcome [5],outcome [6],outcome [7],outcome [8],outcome [9],outcome [10],outcome [11],outcome [12],outcome (KRT18 (gene 3875)),outcome [13],outcome [14],outcome [15],outcome [16],AC50 [17],outcome [17],outcome [18]
NC(=O)C(F)(F)C(F)(F)C(F)(F)C(F)(F)C(N)=O,inactive,inactive,inactive,inactive,inactive,inactive,inactive,inactive,inactive,inactive,inactive,inactive,inactive,inactive,inactive,inactive,inactive,17.6 µM (active),inactive,–
NC(=O)C(F)(F)C(F)(F)C(F)(F)C(F)(F)C(F)(F)C(F)(F)C(F)(F)F,inactive,inactive,inactive,inactive,inactive,inactive,inactive,inactive,inactive,inactive,inactive,inactive,–,inactive,inactive,inactive,inactive,–,inactive,–
O=C(O)CCC(F)(F)C(F)(F)C(F)(F)F,inactive,inactive,inactive,inactive,inactive,inactive,inactive,inactive,inactive,inactive,inactive,inactive,–,inactive,inactive,inactive,inactive,–,inactive,–
CO[Si](C)(CCC(F)(F)C(F)(F)C(F)(F)C(F)(F)C(F)(F)C(F)(F)F)OC,inactive,inactive,inactive,inactive,inactive,inactive,inactive,inactive,inactive,inactive,inactive,inactive,–,inactive,inactive,inactive,inactive,–,inactive,inactive
O=C(F)C1(F)C(F)(F)C(F)(F)C(F)(F)C(F)(F)C1(F)F,inactive,inactive,inactive,inactive,inactive,inactive,inactive,inactive,inactive,inactive,inactive,inactive,inactive,inactive,inactive,inactive,inactive,–,inactive,–
OC(O)C(F)(F)C(F)(F)F,inactive,inactive,inactive,inactive,inactive,inactive,inactive,inactive,inactive,inactive,inactive,inactive,–,inactive,inactive,inactive,inactive,–,inactive,inactive
